Laboratory results: PubChem BioAssay AID492998 (Southern Research Specialized Biocontainment Screening …, 2010)
Out of some 2,300 compounds screened, about 550 (24%) were called active. No rule for the calls is given here. These entries were drawn from the full list. Results with a measured potency or affinity are listed apart.

assay: Vero E6 cell cytotoxicity, dose response, cytotoxicity control for non-replicating M. tuberculosis project, secondary assay (AID 492998); conditions: series mostly up to 20 µM

Row | SMILES | outcome
1 | CC1(C)CC(=O)C(C2NCCc3ccccc32)=C(O)C1 (stereo not given) | inactive
2 | CCCOc1ccc(N2CC(C(=O)Nc3ccccn3)CC2=O)cc1 (stereo not given) | inactive
3 | COc1ccc(/C=N/NC(=O)C(=O)NCc2cccnc2)cc1OC | inactive
4 | COc1cc(OC)c2c(OC)cccc2n1 | inactive
5 | CC(C)(C)Sc1ccc2nc3c(n2c1)CCCC3 | inactive
6 | CC(/C=C/c1ccc2c(c1)OCO2)=N/NC(=O)C1COc2ccccc2O1 (stereo not given) | inactive
7 | CCOC(=O)Cn1nc(/C=C/c2ccccc2)ccc1=O | inactive
8 | CCOc1cccc2cc(C(=O)NC(C)c3ccccc3)c(=N)oc12 (stereo not given) | inactive
9 | O=C(N/N=C/c1ccc(O)cc1)c1cccc(C(F)(F)F)c1 | inactive
10 | O=C(Nc1nnc(C2=COCCO2)o1)c1cccc(C(F)(F)F)c1 | inactive
11 | Nc1ccccc1Nc1ccccc1 | inactive
12 | CCCCCCOC(=O)C(C#N)c1nc2ccccc2nc1N1CCN(CC)CC1 (stereo not given) | inactive
13 | CCCn1c(O)c(N=NC(=O)c2ccco2)c2ccccc21 | inactive
14 | CCc1ccc(N2C(=O)CC(N3CCC(C(=O)OC)CC3)C2=O)cc1 (stereo not given) | inactive
15 | O=C(NCCc1c[nH]c2ccccc12)c1cc2ccccc2oc1=O | inactive
16 | O=C(CNC(=O)c1ccccc1)OC1CCCCC1 | inactive
17 | Cc1cc(C)cc(OCC(=O)N/N=C/c2ccc([N+](=O)[O-])o2)c1 | inactive
18 | CCCCCCCC(=O)N/N=C/c1ccc([N+](=O)[O-])o1 | inactive
19 | O=C(CCSc1nnc(-c2ccccc2)o1)N1CCOCC1 | inactive
20 | Cc1cc(C)n2nc(N)c(N=Nc3ccccc3)c2n1 | inactive
21 | CCC(C)n1nnc2c(=O)oc3ccccc3c21 (stereo not given) | inactive
22 | CCOc1ccc(NC(=O)COC(=O)C2(C)CC2(Cl)Cl)c([N+](=O)[O-])c1 (stereo not given) | inactive
23 | N#Cc1cc(N)ccc1-n1cccc1 | inactive
24 | N/C(=N\OC(=O)CC1CCCCC1)c1ccncc1 | inactive

Row | SMILES | outcome
25 | CC(C)CN1C(=O)CC(Sc2ccccc2C(=O)O)C1=O (stereo not given) | inactive
26 | O=C1CC(N2CCC(c3nc4ccccc4o3)CC2)C(=O)N1 (stereo not given) | inactive
27 | COc1ccccc1NC(=O)CCN1CCN(c2ccc(Cl)cc2)CC1 | inactive
28 | CC(C)n1c(=S)[nH]c2ccccc2c1=O | inactive
29 | O=C(N/N=C/c1ccc([N+](=O)[O-])s1)c1ccccc1 | inactive
30 | Cc1ccc(C(=O)N/N=C/C=C/c2ccccc2)cc1 | inactive
31 | Cc1ccc(C(=O)N/N=C\c2ccc[nH]2)cn1 | inactive
32 | O=C(N/N=C/c1ccc(Br)s1)c1cccnc1 | inactive
33 | Cn1cccc1/C=N/NC(=O)c1ccncc1 | inactive
34 | Cc1ccc(C(=O)N/N=C\c2ccc(-c3ccc(Cl)cc3)o2)cn1 | inactive
35 | COc1cccc(-c2nc(C=O)cs2)c1 | inactive
36 | CCCOc1ccc(N2C(=O)CC(N3CCCC(C(=O)N4CCCC4)C3)C2=O)cc1 (stereo not given) | inactive
37 | COC(=O)CN(C#N)c1nc(SC)nc(N(C)C)n1 | inactive
38 | CC(C)C[C@H]1CN=C(Nc2ccccc2)N1CCCC1CCCCC1 | inactive
39 | CCSc1nc(O)c(C2OC(=O)c3c2ccc(OC)c3OC)c(=O)n1-c1ccccc1 (stereo not given) | inactive
40 | CCOc1cccc2cc(C(=O)Nc3nccs3)c(=O)oc12 | inactive
41 | O=C(CN1CCC(NC(=O)c2cccc(F)c2)CC1)Nc1ccc(Br)cc1 | inactive
42 | Cc1onc(-c2ccccc2)c1C(=O)Nc1nnc(COc2ccc(Cl)cc2)s1 | inactive
43 | Cc1ccc(/C=N/NC(=O)c2ccncc2)s1 | inactive
44 | O=C(N/N=C/c1ccc(Br)s1)c1ccncc1 | inactive
45 | CC(=O)N1N=C(c2ccccc2)OC1c1ccc([N+](=O)[O-])s1 (stereo not given) | inactive
46 | O=C(Nc1ccccc1)c1cc2ccccc2o1 | inactive
47 | CN(C)Cc1ccccc1Sc1ccc(Br)cc1 | inactive
48 | CC(C)(NO)/C(=N\O)c1ccccc1 | inactive

Row | SMILES | outcome
49 | CCCOC(=O)c1ccc(-c2ccc(C=O)o2)cc1 | inactive
50 | Cc1ccc2nc3c(c(N)c2c1)CCN3c1ccccc1 | inactive
51 | C=C(C)C1Cc2c(C)nn(-c3nc(C)cc(C)n3)c2C1 (stereo not given) | inactive
52 | CCc1nnc(N/N=C/c2ccc(-c3ccc([N+](=O)[O-])cc3)o2)n1N | inactive
53 | Cc1cccc(NC(=O)COC(=O)c2cc3ccccc3oc2=O)c1 | inactive
54 | CCOc1cccc2cc(C(=O)NCc3ccccc3)c(=N)oc12 | inactive
55 | Cc1ccc(N=Nc2c(C)[nH]n(C(N)=S)c2=O)cc1C | inactive
56 | O=C(c1ccc(-c2ccc([N+](=O)[O-])cc2)o1)N1CCN(S(=O)(=O)c2cccs2)CC1 | inactive
57 | COc1cccc(NC(=O)c2ccc(-c3ccc([N+](=O)[O-])cc3)o2)c1 | inactive
58 | COc1ccccc1C(=O)OCC(=O)Nc1ccc(Cl)cn1 | inactive
59 | CC(C)(C)NC(=O)c1ccc(NC(=O)c2ccccc2-c2ccccc2C(=O)O)cc1 | inactive
60 | CN1CCC(O)(c2ccc(Cl)cc2)C(C(=O)c2ccc(Cl)cc2)C1 (stereo not given) | inactive
61 | Cc1nc(Cl)nc(N(C)c2ccccc2)c1[N+](=O)[O-] | inactive
62 | N/C(=N/OC(=O)c1ccc(Cl)cc1)c1ncc([N+](=O)[O-])s1 | inactive
63 | Cc1nnc(NC(=O)c2ccc3ccccc3c2)o1 | inactive
64 | O=C(Cn1cc([N+](=O)[O-])nc1[N+](=O)[O-])N1CCN(c2ccccc2)CC1 | inactive
65 | Cc1cc(C=C2C(=O)NC(=S)NC2=O)c(C)n1C1CCCC1 | inactive
66 | CSc1nc2ccc(NC(=O)C3CC(=O)N(Cc4ccccc4)C3)cc2s1 (stereo not given) | inactive
67 | CC1CCN(CCc2nc3cc(NC(=O)COc4ccc(Cl)cc4)ccc3n2C)CC1 | inactive
68 | NC(=S)n1[nH]c(-c2ccc([N+](=O)[O-])cc2)c(N=Nc2ccc(O)cc2)c1=O | inactive
69 | COC(=O)c1ccc(CSc2nnc(-c3ccncc3)o2)o1 | inactive
70 | CCOC(=O)COc1ccc(/C=C2\NC(=S)N(CC)C2=O)cc1 | inactive
71 | FC(F)(F)c1ccc(NCCc2ccccc2)nc1 | inactive
72 | O=C(COc1ccc(F)cc1)N/N=C/c1cccc2cccnc12 | inactive

Row | SMILES | outcome
73 | O=C1/C(=C/c2cccs2)COc2ccccc21 | inactive
74 | Brc1ccc(OCCCCN2CCCCC2)cc1 | inactive
75 | Cc1occc1C(=O)N/N=C/C(Br)=C\c1ccccc1 | inactive
76 | O=C(CN1CCCCC1)Nc1nnc(-c2ccc([N+](=O)[O-])cc2)s1 | inactive
77 | N#Cc1nc(-c2cccs2)oc1NCCc1ccccc1 | inactive
78 | COc1cc(N=c2ssnc2Cl)cc(OC)c1OC | inactive
79 | N=c1n(CCN2CCCCC2)c2ccccc2n1CC(=O)c1ccc(Cl)c(Cl)c1 | inactive
80 | O=C1Nc2cc(C(=O)NCCCN3CCOCC3)ccc2S/C1=C/c1cccc(Cl)c1 | inactive
81 | COCCOC(=O)c1c(C)oc2ccc(OC(=O)c3ccco3)cc12 | inactive
82 | O=C(Nc1ncc(Cc2ccccc2)s1)C1=NCCN1 | inactive
83 | OCC#CCSc1nnc(-c2ccc(Br)cc2)o1 | inactive
84 | CCN(CC)c1ccc2c(c1)oc(=O)c1c(Cl)cc(=O)oc12 | inactive
85 | CN(CCOCCOc1ccc(F)cc1)Cc1ccccc1 | inactive
86 | CCCCOC(=O)Cn1c(-c2ccccc2)nc2ccccc2c1=O | inactive
87 | CCOC(=O)c1cc(-c2csc(COc3ccc(Cl)cc3)n2)on1 | inactive
88 | NC(=O)C1CCN(C2CC(=O)NC2=O)CC1 (stereo not given) | inactive
89 | CCC(C)n1c(=S)[nH]c2ccccc2c1=O (stereo not given) | inactive
90 | Nc1ccc2nc3c(c(Cl)c2c1)CCCC3 | inactive
91 | O=C(CCSc1nnc(-c2ccncc2)o1)Nc1ccc(Cl)cc1 | inactive
92 | CCC1(O)CC(c2ccccc2)=NN1C(=O)c1ccccc1F (stereo not given) | inactive
93 | CCOC(=O)C(C)(C)n1nnc(-c2ccc([N+](=O)[O-])cc2)n1 | inactive
94 | Cc1cc(=O)n2cccc(O)c2n1 | inactive
95 | O=C(NNc1nc2cc3c(cc2s1)OCCO3)c1ccccc1 | inactive
96 | C/C(CC(=O)Nc1ccc(N(C)C)cc1)=N\NC(=O)c1ccncc1 | inactive

Row | SMILES | outcome
97 | NC(=O)c1cccnc1Nc1cccc(F)c1 | inactive
98 | CN(C)CCCn1c(=O)n(C2CCCCC2)c(=O)c2c3c(sc21)CCCCC3 | inactive
99 | CN(C)CCNc1c2c(c(C#N)c3nc4ccccc4n13)CCCC2 | inactive
100 | COc1cc(/C=N/Nc2ccc(Cl)c(C(=O)O)c2)ccc1OC(=O)c1cccs1 | inactive
101 | CC1=NN(C(=O)c2csc(C)c2C)C(O)(C(F)(F)F)C1 (stereo not given) | inactive
102 | O=C(CCc1ccccc1F)N1CCN(c2ccccc2)CC1 | inactive
103 | Cc1cc(/C=N\NC(=O)c2cccs2)c(C)n1-c1ccc2ncccc2c1 | inactive
104 | O=c1cc(-c2ccccc2Cl)oc2c([N+](=O)[O-])c(O)cc(O)c12 | inactive
105 | O=C(NC(=S)NCCc1ccccc1)c1ccccc1 | inactive
106 | C/C(=N\NC(=O)c1ccncc1)c1cc2ccccc2oc1=O | inactive
107 | C/C(=N\NC(=O)c1cccc(Cl)c1)C1C(=O)c2ccccc2C1=O | inactive
108 | O=C(CCc1ccccc1)NC1C2CC3CC(C2)CC1C3 (stereo not given) | inactive
109 | C/C(=N/NC(=O)c1cccc(C)c1)c1c(O)cc(C)oc1=O | inactive
110 | CC1CCN(C(=O)COC(=O)c2cc3ccccc3cc2O)CC1 | inactive
111 | O=C1/C(=C/C=C/c2ccccc2)Oc2c1ccc(O)c2CN1CCN(CCO)CC1 | inactive
112 | O=C(COC(=O)C1CC2C=CC1C2)Nc1ccccc1 (stereo not given) | inactive
113 | COC(=O)c1cc2c(ccc3ccccc32)oc1=O | inactive
114 | COc1ccc(-c2cc(=O)oc(-c3cccc(C)c3)n2)cc1 | inactive
115 | Cc1nn(-c2ccccc2)nc1C(=O)c1c(C)[nH]n(-c2ccccc2)c1=O | inactive
116 | O=C(OCc1c(Cl)cccc1Cl)c1ccccn1 | inactive
117 | CCOC(=O)c1ccc(COC(=O)c2cc3ccccc3oc2=O)o1 | inactive
118 | CC(=O)NCCOC(=O)Nc1sc(=S)n(C)c1C | inactive
119 | CC1CCN(C(=O)C2COc3ccccc3O2)CC1 (stereo not given) | inactive
120 | Cc1csc(=Nc2cccnc2)n1CC1CCCCC1 | inactive
